Shn3 3UTR inh: reduction of Shn3 3'UTR firefly luciferase signal, primary screen, Schnurri-3 inhibitor project, cell-based, Clone20 osteoblasts, set 2. Clone20 osteoblast Shn3 3'UTR firefly luciferase, 24 h. inhibition, % at 12.5 µM. hit rate 0.52% among 360,000. AID 588674, 2011;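 active means mean inhibition of at least 75% with every replicate also reaching 75%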;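 further: 0% = median of neutral control wells and 100% = pilot-screen positive control compound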
Jurkat NFkB inh: inhibitors of induced NF-kB luciferase reporter, primary screen, TCR NF-kB activation inhibitor project, cell-based, luminescence, uHTS; hit rate 0.53% among 330,000; Jurkat, PMA/ionomycin-induced NF-kB luciferase reporter; inhibition, % at 4 µM; in the data active means inhibition above about 50%
697 NFkB inh: inhibitors of PMA/ionomycin-induced NF-kB reporter, 697 cells, primary screen, B-cell NF-kB inhibitor project, cell-based, luminescence, uHTS. hit rate 0.33% among 330,000. inhibition, % at 4 µM. AID 435022, 2010. 697 B-cell NF-kB luciferase reporter, 16 h; in the data active means inhibition above about 35%
Gli-Sufu antag: Gli-Sufu pathway antagonists, primary screen, luciferase luminescence, Sufu-KO-LIGHT cells, uHTS | hit rate 0.74% among 340,000 | Sufu-KO-LIGHT fibroblasts, Gli luciferase reporter luminescence | inhibition, % at 5 µM;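 active means inhibition above about 55%, limit read from the data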;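 further: 0% = DMSO-treated cells and 100% = wells with medium but no cells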
Mdm2-MdmX inh: inhibitors of human Mdm2-MdmX association, primary screen, cell-based, luminescence, split luciferase, SaOS-2, uHTS | Protein Mdm4 (Homo sapiens) + E3 ubiquitin-protein ligase Mdm2 (Homo sapiens), … | SaOS-2 split-luciferase Mdm2/MdmX complementation | inhibition, % at 8 µM | hit rate 3% among 330,000 | AID 485346, 2010;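 active means inhibition of at least 50% at 8 µM in the primary screen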
Gli-Sufu confirm: Gli-SUFU pathway antagonists, confirmation, single concentration, luciferase luminescence, Sufu-KO-LIGHT cells; hit rate 40% among 2,500; shares compounds with Gli-Sufu antag; inhibition, % at 5 µM; Gli luciferase reporter;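 active means mean inhibition at 5 µM reaching about 45%, limit read from the data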;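 further: plate controls were DMSO-treated cells for no effect and wells lacking cells for full effect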
SufuKO cytotox: cytotoxicity in Sufu-KO-LIGHT cells, confirmation, cytotoxicity control for Gli-SUFU antagonist project, cell-based, ATP luminescence, single concentration | shares compounds with Gli-Sufu antag | cytotoxicity, % at 5 µM | hit rate 32% among 2,500;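 active means mean cytotoxicity at 5 µM above about 25%, limit read from the data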;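 further: cells exposed to compound overnight for roughly 16 to 18 hours; plate controls were DMSO wells with cells for no effect and medium without cells for full effect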
Wnt3a counter: Wnt3a reporter signal inhibition, confirmation, counter-screen for Gli-SUFU antagonist project, Wnt-LIGHT cells, luminescence, single concentration. Wnt3a-driven luciferase reporter. inhibition, % at 6.25 µM. shares compounds with Gli-Sufu antag. AID 651995, 2013. hit rate 20% among 2,500;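 active means mean inhibition above about 25%, limit read from the data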
* = called active by the depositor; . = no result shown. Most compounds without a hit are left out; they make up all but 3.8% or so of the library.

SMILES	Shn3 3UTR inh	Jurkat NFkB inh	697 NFkB inh	Gli-Sufu antag	Mdm2-MdmX inh	Gli-Sufu confirm	SufuKO cytotox	Wnt3a counter
CCC1(O)CC2CN(CCc3c([nH]c4ccccc34)C(C(=O)OC)(c3cc4c(cc3OC)N(C=O)C3C(O)(C(=O)OC)C(OC(C)=O)C5(CC)C=CCN6CCC43C65)C2)C1 (stereo not given)	-5.9	.	.	54.9	.	63.1*	64.6*	-7.9
COc1cc(/C=C2/NC(=O)N(c3cccc(Cl)c3)C2=O)ccc1O	47.5	30.3	14.1	75.0*	23.3	80.2*	23.3	45.8*
Nc1ncnc2c(C3OC(CO)C(O)C3O)c[nH]c12 (stereo not given)	93.0*	.	.	86.7*	.	89.2*	85.5*	100.9*
N/C(=N\OC(=O)c1ccc(Cl)cc1)c1ccc(Cl)cc1	-69.7	-102.5	-96.1	-70.6	11.3	.	.	.
CCOC(=O)C1=C(C)N(c2ccccc2)C(=O)C1	-13.7	-5.5	-10.7	76.1*	1.8	23.9	10.8	5.7
FC(F)(F)c1ccc(-c2nc3ccccc3s2)cc1	-138.4	.	.	.	.	.	.	.
CS(=O)(=O)N(CC(=O)NC1CCCCCC1)Cc1ccc(Cl)cc1	7.1	-18.2	4.5	59.3*	-36.2	28.1	3.4	6.6
CCN1C(=O)[C@H]2[C@H]3CN=C(SCc4ccc(C)cc4)N3[C@@](Cc3ccccc3)(C(=O)OC)[C@H]2C1=O	6.6	.	-13.4	3.6	-2.0	.	.	.
CC(=O)Nc1cccc(Oc2ccc3c(c2)C(=O)NC3=O)c1	-56.5	-8.9	-11.4	16.0	-11.3	.	.	.
N#Cc1ccc(COC(=O)C2CCC(=O)N2)cc1 (stereo not given)	7.9	-3.7	-4.8	99.3*	-19.1	10.0	2.5	-5.3
Cc1ccc(NC(=S)Nc2ccc(OC(F)F)c(Cl)c2)cc1Cl	18.7	.	.	56.1*	.	5.4	-1.8	-19.2
Cc1cc(C)c(OCC(=O)NCCCn2nc(C)cc2C)c(C)c1	3.1	-10.9	1.5	4.1	9.6	.	.	.
Cc1ccc(S(=O)(=O)N2CCCCC2)cc1NC(=O)COC(=O)c1cccc(O)c1	-11.4	.	.	.	.	.	.	.
COc1ccc(CN2CCC[C@]3(N[C@H](c4ccccc4)[C@@H]4C(=O)N(C)C(=O)[C@@H]43)C2=O)cc1	-9.3	.	.	.	.	.	.	.
N#CC1(NC(=O)COC(=O)Cn2[nH]c(=O)c3ccccc3c2=O)CCCCC1	6.5	13.7	17.3	-3.5	17.0	.	.	.
O=C(CCl)N=c1sccn1Cc1cccc2ccccc12	11.2	.	.	95.8*	.	33.4	15.1	-18.4
Cc1ccc2cc3c(N)c(C(=O)N4CCOCC4)sc3nc2c1	-31.5	-18.2	-20.3	-66.0	-19.5	.	.	.
N#C/C(=C\c1ccc(-c2ccc([N+](=O)[O-])cc2)o1)C(=O)Nc1nc(-c2cccs2)cs1	-4.9	-11.2	9.4	70.2*	9.4	80.4*	20.6	44.2*
CCOc1ccccc1C(=O)NCC(=O)Nc1ccc(-c2ccccc2)cc1	-18.5	-5.4	-6.0	-10.5	15.2	.	.	.
NNC(=O)c1cc2ccccc2cc1O	50.4	-21.2	-13.0	60.7*	48.8	72.0*	6.3	83.5*
Cn1nc(CC(=O)NCc2ccc(C(F)(F)F)cc2)c2ccccc2c1=O	72.5	29.7	-27.9	55.1*	33.6	52.4*	25.1*	16.6
CCC(=O)Nc1nc(C)c(-c2csc(Nc3ccc(C(=O)O)cc3)n2)s1	-21.6	4.1	-3.6	10.3	19.6	.	.	.
FC(F)Sc1ccc(-n2c(-c3ccc(Cl)cc3)c[n+]3c2CCC3)cc1	1.8	-11.9	-6.4	53.4	12.7	24.1	1.8	-93.5
Cc1cc(C)c2oc(C(=O)Nc3ccc(S(=O)(=O)N4CCC(C)CC4)cc3)cc(=O)c2c1	79.4	33.7	4.4	35.8	29.5	.	.	.
CN(Cc1ccc(F)cc1)S(=O)(=O)c1nnc(NC(=O)c2ccccc2)s1	-22.0	10.4	-12.2	-15.1	10.0	.	.	.
SMILES	Shn3 3UTR inh	Jurkat NFkB inh	697 NFkB inh	Gli-Sufu antag	Mdm2-MdmX inh	Gli-Sufu confirm	SufuKO cytotox	Wnt3a counter
COc1ccc(C(=O)N2CC(=O)Nc3ccc(F)cc3C2c2ccccc2)cc1 (stereo not given)	7.7	.	.	67.2*	.	20.1	6.1	-8.3
CC(C)C[C@]1(c2ccccc2)ON(c2ccccc2C(F)(F)F)C1=O	-1.5	13.7	16.2	-15.3	49.5	.	.	.
O=C(Cn1c(=O)c(=O)n(Cc2ccccc2)c2ccc(Cl)cc21)Nc1cccc(F)c1	29.3	2.0	11.0	-1.8	23.5	.	.	.
CCCN(CC(=O)Nc1ccccc1C)C(=O)COC(=O)c1cnc(C)cn1	3.1	.	.	-5.3	.	.	.	.
CSc1nc2[nH]c3c(c2c2nncn12)CC(C)(C)OC3	-0.9	-5.8	15.1	98.5*	-10.6	26.9	5.5	-15.4
CCn1c(=O)n(CC)c2cc(N3CCCC3)c(NC(=O)c3ccc(C)c([N+](=O)[O-])c3)cc21	-3.6	1.6	3.6	50.8	9.2	52.9*	34.7*	7.5
CCOc1ccc(NS(=O)(=O)c2ccc(C(=O)N3CCCC(C)C3)cc2)cc1 (stereo not given)	71.2	-1.1	-19.7	56.5*	20.5	27.4	2.4	-12.7
COc1ccc(NCc2nnc(SCC(=O)c3ccc(OC)cc3)o2)cc1	-2.2	2.5	9.8	-4.0	23.5	.	.	.
CC(Sc1nc2ccccc2c(=O)n1C)C(=O)N(C)C1CCCCC1 (stereo not given)	88.5*	23.3	-51.3	71.9*	19.5	61.3*	17.6	10.2
CC(NC(=O)c1ccccc1)C(=O)OCC(=O)c1c(N)n(C)c(=O)n(C)c1=O (stereo not given)	-31.1	3.3	21.2	-6.5	10.8	.	.	.
COC(=O)c1ccc(-c2nc(O)c(C)s2)cc1	-3.2	7.1	-1.1	-8.4	-14.2	.	.	.
COc1ccc(NC(=O)C2(C)CCCN2C(=O)C(C)C)cc1OC (stereo not given)	-23.0	.	.	.	.	.	.	.
Cc1cc(C)n(CCC(=O)N2CCCC(N3CCN(c4cccc(Cl)c4)CC3)C2)n1 (stereo not given)	1.4	-17.9	6.9	-1.0	4.0	.	.	.
O=C(Nc1ccncc1)Nc1cccc(C(F)(F)F)c1	7.8	3.2	-15.6	9.6	48.1	.	.	.

Assay outcomes as filed in PubChem.
